ROMK primary = modulates human ROMK potassium channel activity | 2% of 130,000 active | B-score at 10 µM | AID 1918 | Tet-inducible ROMK, thallium flux fluorescence; actives lie on both sides;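 active = signal ratio slope over the read window, or its plate-corrected B-score, at least 3 SD from the plate mean, either direction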;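 note: B-score of the F/F0 ratio slope over 7 to 12 s after thallium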
Target sequence (P48048 whole entry, looked up): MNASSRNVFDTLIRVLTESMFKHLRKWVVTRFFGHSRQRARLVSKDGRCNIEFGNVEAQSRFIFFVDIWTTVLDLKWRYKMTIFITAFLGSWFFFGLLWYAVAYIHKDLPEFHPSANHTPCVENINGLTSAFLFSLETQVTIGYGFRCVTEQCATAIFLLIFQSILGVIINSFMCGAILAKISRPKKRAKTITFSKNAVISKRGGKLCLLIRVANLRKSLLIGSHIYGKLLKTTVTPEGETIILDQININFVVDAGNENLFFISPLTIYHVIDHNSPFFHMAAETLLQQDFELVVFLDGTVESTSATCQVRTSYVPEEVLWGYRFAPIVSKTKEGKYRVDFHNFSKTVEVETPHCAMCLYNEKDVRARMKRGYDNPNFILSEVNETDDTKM
HSV augment = increases HSV replication in cells; 0.005% of 220,000 active; maximum fold increase; HSV replication augmentation in cells, fold increase; in the data active = maximum fold increase above about 1.5; inconclusive = no clear call, values can overlap the other calls; tested in PC3 cells
Insulin prom inh = TRM-6 insulin promoter activity inhibition; TRM-6 cells (human fetal islet line), insulin promoter-eGFP reporter, imaging; reporter expression induced with tamoxifen; inhibition, % at 2 µM; 0.9% of 130,000 active;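 active = inhibition above the mean plus 3 SD, with well images judged a real hit on visual review, cut at about 60% in these data, passing the limit was not always enough; inconclusive = inhibition over the cutoff but images rejected on review; inactive = inhibition not above the cutoff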
Ins promoter up = MIN6 insulin promoter up-regulation | AID 1625 | z-score at 5 µM | 0.3% of 190,000 active | MIN6 insulin promoter-GFP reporter, high-content imaging; hits give high values;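 active = z-score above 3 at 5 µM with at least 500 cells counted in the well; inconclusive = wells under 500 cells, flagged as cytotoxic or low count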
TbHK1 inh = blocks Trypanosoma brucei hexokinase 1 activity; inhibition, % at 10 µM; recombinant TbHK1, G6PDH-coupled NADH A340; 0.11% of 220,000 active;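 active = inhibition of 50% or more in the single-dose primary screen; inactive = inhibition below 50%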
Numbers without * were called inactive; i = inactive; u = inconclusive; x = no result shown. The full list was thinned out, with hits kept by preference.

SMILES	ROMK primary	HSV augment	Insulin prom inh	Ins promoter up	TbHK1 inh
O=C(COC(=O)CCSc1ccc(Cl)cc1)NCCc1ccccc1	x	i	x	-0.36	-3
O=C(Nc1ccccc1Cc1ccccc1)c1ccccc1NS(=O)(=O)c1ccc(Cl)s1	-3.5*	x	31	-1	3
CC(=O)c1sc(N/N=C\c2ccccc2O)nc1C	0.64	u	x	x	-21
N/C(=N\OC(=O)Cc1cccs1)c1ccc([N+](=O)[O-])cc1	-0.25	i	-35	-0.54	26
O=C(NCC1CCCO1)c1c(O)c2cccc3c2n(c1=O)CCC3 (stereo not given)	-0.17	i	71*	-0.27	-11
CC(C)NC(=O)COC(=O)c1ccccc1C(=O)c1ccccc1	0.42	i	-18	x	-1
CC(C)CNc1nc(Oc2ccc(=O)[nH]n2)nc(N2CCOCC2)n1	0.0055	i	x	0.99	0
Cc1ccc(NCCc2ccc(C)nc2)cc1	x	i	75*	-0.85	-1
O=C(NCC1CCCO1)C(c1cccs1)N(Cc1cccs1)C(=O)c1ccc(-c2ccccc2)[nH]1 (stereo not given)	-2.2	i	14	-1.3	27
COc1ccc(/C=N/n2c(SC)nnc2-c2ccccc2)cc1C	x	i	33	-0.12	-5
CC(=O)c1cccc(NC(=O)COC(=O)c2ccc(S(C)(=O)=O)c([N+](=O)[O-])c2)c1	-0.11	i	29	-0.62	-5
c1ccc(CCn2nnnc2C(c2cccs2)N2CCOCC2)cc1 (stereo not given)	x	i	x	-0.4	x
CCOC(=O)c1cc(=O)n2nc(-c3ccccc3F)nc2s1	-0.00096	i	86*	0.98	10
O=[N+]([O-])c1ccc2[nH]c(O)c(N=NC3CS(=O)(=O)CC3O)c2c1 (stereo not given)	x	i	x	-0.51	-68
O=C(NNC(=O)C1CC=CCC1C(=O)O)c1ccc(Cl)cc1 (stereo not given)	0.025	i	x	0.45	-2
Cc1ccc2[nH]c(=O)c(CNS(=O)(=O)c3ccccc3)c(-c3ccccc3)c2c1	x	i	-53	1.8	18
O=C(Cc1c2ccccc2nc2ccccc12)c1ccccc1	0.072	i	61*	0.04	-11
O=C(NCc1ccccc1)c1onc(CSc2ccccc2)c1C(=O)NCc1ccccc1	x	i	x	x	x
O=Cc1ccc(N2CCCC2)c([N+](=O)[O-])c1	-0.039	i	-89	-0.15	-27
Cc1ccc(NC(=O)C(=O)NNC(=O)c2cccs2)cc1	2.9*	i	17	-0.76	-20
O=C(NC(=S)Nc1ccc(S(=O)(=O)N2CCCCC2)cc1)c1ccccc1	2.8*	i	3	-0.38	1
O=C(O[C@H]1[C@H](Oc2ccccc2COC(=O)C2(O)C=CCCC2=O)O[C@H](CO)[C@@H](O)[C@@H]1O)c1ccccc1 (stereo not given in full)	x	i	x	x	x
CN(C)C=Nc1ccc2nn(-c3ccccc3)nc2c1	-0.3	i	x	3.1*	-30
O=C(NC(=S)Nc1ccc(C(F)(F)F)cc1)c1csnn1	7.4*	i	x	-0.02	2
Cc1nc(Nc2ccc(C(=O)O)cc2)sc1-c1ccccc1	3.7*	i	x	-0.34	-36
SMILES	ROMK primary	HSV augment	Insulin prom inh	Ins promoter up	TbHK1 inh
CCOC(=O)c1c(-c2ccccc2)oc2ccc(OCC)cc12	-0.78	i	25	-0.13	-1
O=C(O)CSc1ncn[nH]1	x	i	77*	-0.86	-1
O=C(O)CC(CCc1ccccc1)OC1OC(CO)C(O)C(O)C1O (stereo not given)	x	i	x	-0.22	73*
Nc1ncc(Br)cc1N=Cc1ccccc1	x	u	76*	-0.38	-4
COc1ccccc1N1CCN(C/C(O)=C(\C#N)c2nc(-c3ccccc3)cs2)CC1	x	i	-42	3.2*	-29
COc1ccc(NC(=S)NNC(=O)Cn2nc(C(F)F)cc2C(F)F)cc1	x	i	6	0.03	-6
O=C1C2ON(c3ccccc3)C(c3ccncc3)C2C(=O)N1c1ccccc1 (stereo not given)	1.4	i	73*	-0.29	16
CCCCn1c(-c2ccccc2)nc2c(=O)n(C)c(=O)[nH]c21	0.56	i	33	0.64	-4
COC(=O)CSCC(=O)Nc1nnc(-c2cccc(C)c2)s1	0.046	i	12	0.23	-10
Cc1cccc(C)c1NC(=O)COC(=O)Cc1ccsc1	-0.07	i	67*	x	0
O=C1c2ccccc2C(=O)N1CC(O)CNc1ccc(Br)cc1 (stereo not given)	x	i	72*	0.28	23
O=S(=O)(Nc1ccc(S(=O)(=O)N2CCCCCC2)cc1)c1cccs1	x	i	86*	x	34
Cn1cccc1/C=N/NC(=O)c1cccc(OC(F)(F)C(F)F)c1	0.012	i	x	-0.07	-33
COc1cc(C(=O)NC2CCCc3ccccc32)ccc1OCC(=O)Nc1ccc(F)cc1 (stereo not given)	0.24	i	-20	-0.41	-3
CN(CCC#N)C(=O)CC(Cc1ccccc1)C1CCOC(C)(C)C1 (stereo not given)	x	i	x	0.14	-8
Cc1ccc(O)c(CC(C)C)n1	x	i	84*	0.91	-10
COc1cc(C2C(C#N)=C(N)Oc3cc(O)ccc32)cc(OC)c1OC (stereo not given)	x	i	-47	x	1
COc1ccccc1N1CCN(C(=O)c2cc(-c3ccc(C)cc3)on2)CC1	-1.4	i	28	0.48	-6
Cn1c(C2=C(O)CN(c3ccccc3)C2=N)nc2ccccc21	0.39	i	12	-0.35	0
CCn1cc(C2=NC(C)CO2)c2ccccc21 (stereo not given)	-0.44	i	84*	x	-3
CC(=O)Nc1ccc(NC(=O)Cc2ccc(S(=O)(=O)N3CCCCC3)s2)cc1	1.4	i	80*	x	0
COc1ccc(C(=O)Nn2c(SCC(=O)c3ccc(Cl)cc3)nc3ccccc3c2=O)cc1	x	i	83*	-0.42	-3
Cc1cc(C)n2nc(N)c(N=Nc3cccc(Cl)c3)c2n1	-0.23	i	62*	-0.65	0
O=C(Nc1ccc2c(c1)OCO2)OCc1ccccc1	x	i	100*	1.5	4
O=C(/C=C/c1ccc(F)cc1)NCCc1ccc2c(c1)OCCO2	x	i	x	-0.48	3
SMILES	ROMK primary	HSV augment	Insulin prom inh	Ins promoter up	TbHK1 inh
O=c1[nH]c(CN2CCN(CCO)CC2)nc2ccccc12	x	i	100*	0	7
COc1cccc2c1nc(C)c1cc(C)oc12	x	i	x	0.2	0
COc1ccc(Cn2nnnc2C(c2cccs2)N2CCOCC2)cc1 (stereo not given)	x	i	100*	-0.88	0
Cc1cccc(C2=NNC(=O)C(c3ccc(Cl)cc3)C2)c1 (stereo not given)	-1.5	i	100*	1.5	6
COc1cccc(Oc2nnnn2-c2ccccc2)c1	0.95	i	x	0.64	4
Cc1c(C(=O)Nc2ccc(F)cc2)oc2ccc(S(=O)(=O)N3CC(C)CC(C)C3)cc12 (stereo not given)	0.68	i	71*	-0.94	-25
Cc1ccc(NC(=O)c2cccs2)cc1	x	i	47	x	4
CC12CCC(C(=O)N(CSC(=S)N/N=C\c3ccccc3)C1=O)C2(C)C (stereo not given)	x	x	76*	x	-10

Screening data (PubChem BioAssay)
